Bioassay records as filed in PubChem BioAssay.
aSyn UTR act – Activators via SNCA 5'UTR binding, MLPCN. alpha-synuclein 5'UTR reporter, activators screen. AID 1814. hit rate 7.1% among 300,000. activity score, % (tested at 7.5 µM), hits read low; in the data active means activity score below about -60%
The depositor's hits bear a star. Not all results are given here.

`O=C(Nc1nccs1)c1ccc2c(c1)OCO2` gave aSyn UTR act -146*.
O=[N+]([O-])c1nn(-c2ccc3c(c2)OCCO3)n(O)c1=NCCC1=CCCCC1 was read as aSyn UTR act -139*.
Screening Cc1ccc(-c2nnc(-c3ccc(Br)cc3)o2)o1 returned aSyn UTR act -135*.
For Cc1ccc(OCc2ccc(C(=O)Nc3nccs3)o2)cc1C the results were aSyn UTR act -110*.
Screening CC(C)(C)C(=O)N/C(N)=N/c1nc2ccccc2o1 returned aSyn UTR act -63*.
`S=C(c1ccc(-c2ccc(Cl)cc2)o1)N1CCCCC1` gave aSyn UTR act -150*.
CCN(C(=O)c1cc2c(=O)n3ccccc3nc2s1)C1CCCCC1 was read as aSyn UTR act -71*.
`Cc1ccccc1Cn1c(=O)n(Cc2ccco2)c(=O)c2ccccc21` gave aSyn UTR act 56.
For Cc1ccc(NC(=O)c2ccc(S(=O)(=O)NCc3ccco3)cc2)nc1 the results were aSyn UTR act -131*.
COc1ccccc1CNS(=O)(=O)c1ccc(-c2cc(C)no2)cc1 was read as aSyn UTR act 80.
Screening COc1ccc(-c2ccc3sc4ccccc4c(=O)c3c2)cn1 returned aSyn UTR act -81*.
Screening NC(N)=NS(=O)(=O)c1ccc(N/C=C/C(=O)c2ccc(Cl)c(Cl)c2)cc1 returned aSyn UTR act -119*.
For CCC(C)Nc1nc(N)c([N+](=O)[O-])c(Nc2cc(OC)ccc2OC)n1 (stereo not drawn) the results were aSyn UTR act 97.
Screening Cc1ccc(C(=O)Nc2ccc3c(c2)OCO3)cc1S(=O)(=O)N1CCCC1 returned aSyn UTR act -114*.
For Cc1cccc(-c2noc(-c3cc4ccccc4oc3=O)n2)c1 the results were aSyn UTR act -158*.
Screening COc1ccc(C(=O)CSc2cc(C)[nH]c(=O)n2)cc1 returned aSyn UTR act -86*.
For O=C(CSc1nnc(-c2cccnc2)o1)Nc1ccc(Br)cc1 the results were aSyn UTR act -77*.
COc1cc(C(=O)Nc2cc3c(cc2N2CCCCC2)n(C)c(=O)n3C)cc(OC)c1OC was read as aSyn UTR act -79*.
For COc1ccc(O)c(-c2cc(-c3ccccc3Cl)[nH]n2)c1 the results were aSyn UTR act -115*.
For Cc1ccc(/C(N)=N/OC(=O)c2cccc(F)c2)cc1 the results were aSyn UTR act -262*.
For CCc1ccc(NC(=O)Nc2ccsc2C(=O)OC)cc1 the results were aSyn UTR act -65*.
O=c1[nH][nH]c(-c2ccccc2O)c1C(C[N+](=O)[O-])c1ccc(Br)cc1 (stereo not drawn) was read as aSyn UTR act -95*.
`Cc1ccc2c(COC(=O)c3n[nH]c4ccccc34)cc(=O)oc2c1` gave aSyn UTR act -172*.
Screening Cc1ccc(NC(=O)c2ccc(F)cc2F)cc1 returned aSyn UTR act -195*.
For COc1ccc2[nH]cc(C(=O)NCCc3ccccc3)c(=O)c2c1 the results were aSyn UTR act -71*.
Screening Cc1ccc(NC(=O)Nc2cnc3ccccc3c2)cc1 returned aSyn UTR act -144*.
For Cc1cc(C(=O)N/N=C/c2cc(Br)ccc2OC(=O)c2ccc(Br)cc2)n[nH]1 the results were aSyn UTR act 84.
Cc1cccc(OCCCn2c(CO)nc3ccccc32)c1 was read as aSyn UTR act -84*.
Screening S=C(NCCC1=CCCCC1)Nc1ccc(Cl)cc1 returned aSyn UTR act -110*.
For Cc1cccc2c1cnn2C(=O)Nc1ccccc1Br the results were aSyn UTR act -125*.
O=C(Nc1cc2c(cc1C(=O)O)OCCCO2)c1ccc(C(F)(F)F)cc1 was read as aSyn UTR act -94*.
`COc1ccc(NS(=O)(=O)c2cc(C)ccc2C)cc1` gave aSyn UTR act -67*.
Screening COc1ccc(OCc2csc(N)n2)cc1 returned aSyn UTR act -117*.
COc1cccc(C(=O)NCCS(=O)(=O)NCCc2ccccc2)c1 was read as aSyn UTR act -75*.
`COc1ccccc1C(=O)N=c1sc2c(C)ccc(OC)c2n1C` gave aSyn UTR act -80*.
Screening Cc1ccc2c3c([nH]c2c1C)-c1nonc1CC3 returned aSyn UTR act -107*.
`CCc1nnc(NC(=O)c2ccc3ccccc3n2)s1` gave aSyn UTR act -196*.
For CC1(CC(=O)N/N=C/c2ccc(OCc3ccc(Cl)cc3Cl)cc2)OCCCO1 the results were aSyn UTR act -106*.
For N/C(=N\OC(=O)c1ccccc1F)c1cccc([N+](=O)[O-])c1 the results were aSyn UTR act -183*.
For O=c1oc2ccccc2cc1-c1csc(NN=C2CCCCC2)n1 the results were aSyn UTR act -122*.
Screening Nc1nc(N2CCN(c3ccccn3)CC2)nc2ccccc12 returned aSyn UTR act -118*.
CCCCn1nnc(NC(=O)c2cc3ccccc3o2)n1 was read as aSyn UTR act -137*.
For Clc1ccc2nc(COc3ccccc3)[nH]c2c1 the results were aSyn UTR act -151*.
`Cc1ccn2cc(-c3ccc(Br)cc3)nc2c1` gave aSyn UTR act 63.
For O=c1[nH]c2ccccc2nc1CCc1ccccc1 the results were aSyn UTR act -90*.
COc1cc(NC(=O)C/C(C)=N/NC(=O)Cc2ccccc2)c(OC)cc1Cl was read as aSyn UTR act -69*.
`O=C(CNC(=O)c1ccc(Cl)cc1)c1ccccc1` gave aSyn UTR act -100*.
CCN(c1ccccc1)S(=O)(=O)c1ccc(C(=O)Nc2ccccn2)cc1 was read as aSyn UTR act -76*.
`O=C(Nc1nc2cc3c(cc2s1)OCO3)C1=COCCO1` gave aSyn UTR act 95.
CCc1ccccc1NC(=O)c1cc2ncc(Br)cn2n1 was read as aSyn UTR act -79*.
Cc1nc2ccc(C(=O)Nc3ccccc3Cl)cc2s1 was read as aSyn UTR act -235*.
Screening COc1ccc2c(c1)-c1nc(NC(=O)c3cccs3)sc1CC2 returned aSyn UTR act -122*.
Screening CCCSc1nnc(Nc2ccccc2C)s1 returned aSyn UTR act -96*.
`COc1ccc(C2C=C(C)Nc3ncnn32)cc1` (stereo not drawn) gave aSyn UTR act -154*.
Cn1c(=O)c(C(=O)c2ccc(S(C)(=O)=O)c(Cl)c2Cl)c(O)c2ccccc21 was read as aSyn UTR act -85*.
Screening O=[N+]([O-])c1cc(Cl)ccc1-c1nc(-c2ccncc2)no1 returned aSyn UTR act -143*.
Screening C/[N+]([O-])=C/c1c(OCc2ccccc2)ccc2ccccc12 returned aSyn UTR act -91*.
`CSc1ccccc1NC(=O)c1cc(C(C)C)on1` gave aSyn UTR act -143*.
COc1ccc2cc(C(=O)N3CCN(C)CC3)[nH]c2c1 was read as aSyn UTR act -154*.
Screening COCCNC(=O)c1sc2nc(-c3ccccc3)cn2c1C returned aSyn UTR act -77*.
`O=C(Nc1sc2c(c1C(=O)O)CCCCC2)c1cccs1` gave aSyn UTR act -80*.
CC(=O)Nc1nnc(COc2ccc(Cl)cc2)s1 was read as aSyn UTR act -109*.
Screening c1ccc(NC2=Nc3ccccc3CS2)cc1 returned aSyn UTR act -201*.
Screening CC1CCN(C(=O)c2cc3ccccc3o2)CC1 returned aSyn UTR act -131*.
CCOc1ccccc1CNC(=O)c1cc2oc3ccccc3c2n1CC was read as aSyn UTR act 66.
O=[N+]([O-])c1nn(-c2ccccc2)n(O)c1=NC1CCN(Cc2ccccc2)CC1 was read as aSyn UTR act 76.
`Cc1c(-c2ccccc2)[n+](=O)c(-c2ccc(Br)cc2)c(C)n1[O-]` gave aSyn UTR act -102*.
